Screening data as filed in PubChem.
A selection: hits, their analogues and other compounds. The true share with any hit is near 7.5%.
FLuc counter: inhibits or activates purified firefly luciferase, miR-21 counter-screen; P08659; purified FLuc, Km substrates, luminescence inhibition; Potency, µM (highest dose often 57.5 µM), usual class: inhibitors; 6.9% of 360,000 active; also: nearly all actives have a fitted effect of over 55% in size
Target sequence (P08659 whole entry, looked up): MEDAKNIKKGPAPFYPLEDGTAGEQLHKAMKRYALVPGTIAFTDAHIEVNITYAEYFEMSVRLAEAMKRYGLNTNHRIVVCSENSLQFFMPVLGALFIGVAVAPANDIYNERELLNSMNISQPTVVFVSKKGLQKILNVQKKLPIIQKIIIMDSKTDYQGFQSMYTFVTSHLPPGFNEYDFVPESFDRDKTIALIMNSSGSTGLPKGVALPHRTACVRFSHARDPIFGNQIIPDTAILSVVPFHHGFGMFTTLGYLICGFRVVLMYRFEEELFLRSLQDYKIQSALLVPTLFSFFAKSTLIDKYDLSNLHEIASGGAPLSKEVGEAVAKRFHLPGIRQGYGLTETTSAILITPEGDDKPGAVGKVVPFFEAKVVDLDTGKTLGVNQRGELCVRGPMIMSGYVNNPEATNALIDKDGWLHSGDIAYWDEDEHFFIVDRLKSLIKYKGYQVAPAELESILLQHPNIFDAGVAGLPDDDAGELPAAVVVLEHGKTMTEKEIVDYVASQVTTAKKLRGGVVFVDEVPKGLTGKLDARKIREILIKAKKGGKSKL
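Purified P. pyralis luciferase (10nM final) with 10uM D-luciferin and 10uM ATP (Km levels) in 50mM Tris acetate pH 7.5, 10mM Mg acetate, 0.01% Tween-20, 0.05% BSA; qHTS 6-point titration, ~60 µM downward; luminescence read.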
NPC1 prom act: activators of NPC1 promoter; Huh7 NPC1 promoter luciferase reporter, 24 h; AID 485313; 2.4% of 320,000 active; Potency, µM (doses to about 9.22 µM), hits mostly activators; also: nearly all actives have a fitted effect of over 60% in size
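Compounds in DMSO were transferred onto Huh7 NPC1-luciferase reporter cells pre-incubated 2 h; after 24 h at 37 °C, Amplite reagent was dispensed and luminescence recorded 10 min later.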
SMN2 splice enh: enhancers of SMN2 splice variant expression; HEK293 SMN2-luciferase splicing reporter, luminescence, 30-36 h; Potency, µM (highest dose often 46.1 µM), most hits filed as activators; 2.8% of 210,000 active; AID 1458; also: nearly all actives have a fitted effect of over 55% in size
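qHTS luciferase splicing reporter: luminescence rises when SMN2 exon 7 is included in transfected HEK293 cells. Compound exposure lasted 30-36 h at 37C, with 4.5 mM final sodium butyrate as control, followed by a ONE-Glo read.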
Rab9 prom act: activates the Rab9 promoter | Huh7 Rab9 promoter-luciferase reporter, luminescence, 24 h | Potency, µM (series often up to 9.22 µM), hits mostly activators | 2.8% of 320,000 active; also: nearly all actives have a fitted effect of over 60% in size
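Steps: seed 1500 Huh7 Rab9-luc cells per well, rest 2 h at 37 °C; add compound in DMSO; incubate 24 h; add luciferase reagent, 10 min ambient; read luminescence.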
ELG1 genotox: induces genotoxicity in HEK293T cells with luciferase-tagged ELG1. HEK293T ELG1-luciferase reporter, luminescence, 16 h. Potency, µM (titrated, usually from 46 µM), hits mostly activators. 1.3% of 330,000 active. AID 504466; also: nearly all actives have a fitted effect of over 60% in size
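Step 1: seed 2,000 HEK293T ELG1-luciferase cells per well. Step 2: add compound or DMSO, incubate 16 hr at 37 °C. Step 3: ONE-Glo, 30 min at room temperature, read luminescence.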
Each line names hits and unclear results; the compound was inactive in the other large screens. Calls follow the shape of the dose curve; as a rule, active = well fitted curve in the direction sought with a large enough effect; inconclusive = small, poorly fitted or top-dose-only effect, or another doubt; inactive = no such curve, though single readings can be large; an effect the other way counts as inactive or inconclusive.

COc1cccc(CNC(=O)c2ccc(C3SCCS3)cc2)c1	FLuc counter 17µM (no result: SMN2 splice enh)
CCN(CC)c1ccc(-c2nc3cnccn3c2NC2CCCC2)cc1	FLuc counter 11µM
CCC(C)[C@H](NC(=O)N1CCN(c2cccc(C(F)(F)F)c2)CC1)C(=O)OC (stereo not given in full)	none
COc1ccccc1N1CCN(/N=C/C(Cl)=C/c2ccccc2)CC1	FLuc counter 5.36µM, NPC1 prom act 2.51µM, Rab9 prom act 3.16µM (no result: SMN2 splice enh)
CC(C)(C)C(=O)Nc1ccc(C(=O)NCc2cccnc2)cc1	FLuc counter inconclusive (no result: NPC1 prom act, Rab9 prom act, ELG1 genotox)
O=C(CSCc1ccc(F)cc1)N1CCOCC1	FLuc counter inconclusive, NPC1 prom act inconclusive, ELG1 genotox inconclusive
CCS(=O)(=O)c1ccc2oc(Nc3ccccc3Br)nc2c1	FLuc counter 9.53µM, NPC1 prom act 2.51µM, Rab9 prom act 2µM, ELG1 genotox 10.3µM (no result: SMN2 splice enh)
COCCCn1c(SCC(=O)OC2CCCCC2)nnc1-c1ccco1	FLuc counter 12µM
COc1ccc2c(COC(=O)c3n[nH]c4ccccc34)cc(=O)oc2c1	FLuc counter 3µM, NPC1 prom act 3.2µM, SMN2 splice enh 20µM, Rab9 prom act 3.5µM, ELG1 genotox inconclusive
Cc1ccc(NC(=O)C2CC(=O)N(c3ccc4c(c3)OCCO4)C2)nc1 (stereo not given)	none (no result: SMN2 splice enh)
CC(=O)Nc1ccc2nc(-c3ccccc3)cn2c1	FLuc counter 2.13µM, NPC1 prom act 1µM, SMN2 splice enh 2.51µM, Rab9 prom act 1.12µM, ELG1 genotox 5.8µM
CCOc1cc(/C=C(/C#N)c2ccc(F)cc2)ccc1OCc1ccc(C(=O)O)o1	FLuc counter 13.5µM
Cc1cccc(C(=O)NCC(=O)OCC(=O)c2cc(C)n(CC3CCCO3)c2C)c1 (stereo not given)	FLuc counter 21.3µM, ELG1 genotox inconclusive
CCOc1ccc2nc(N3CCCC(C(=O)Nc4ccc(OC)c(Cl)c4)C3)sc2c1 (stereo not given)	FLuc counter 3.01µM, SMN2 splice enh 20µM (no result: NPC1 prom act, Rab9 prom act, ELG1 genotox)
CC(=O)Oc1ccc2oc(/C=C/N(C)C)c([N+](=O)[O-])c2c1	FLuc counter 15µM, ELG1 genotox inconclusive
CCOc1ccc(-c2nnc(SCC(=O)NCc3ccccc3Cl)o2)cc1	FLuc counter 16.9µM (no result: NPC1 prom act, SMN2 splice enh, Rab9 prom act, ELG1 genotox)
CCOC(=O)c1c(C)[nH]c(C(=O)OCc2ccc([N+](=O)[O-])cc2)c1C	none (no result: SMN2 splice enh)
COc1cc(/C=N/N(C)c2ccccc2)ccc1O	FLuc counter 2.4µM, NPC1 prom act inconclusive, SMN2 splice enh inconclusive, Rab9 prom act inconclusive, ELG1 genotox 4.6µM
COCCNC(=S)NC(=O)c1ccc(C(C)(C)C)cc1	FLuc counter 13µM, SMN2 splice enh inconclusive, Rab9 prom act inconclusive, ELG1 genotox inconclusive
CCCOc1ccc(C(=O)Nc2cccnc2)cc1	FLuc counter 10.7µM, NPC1 prom act 2.82µM, Rab9 prom act inconclusive, ELG1 genotox 10.3µM (no result: SMN2 splice enh)
Cc1nc(NC(=O)c2csc3ccccc23)sc1C	FLuc counter 0.85µM, NPC1 prom act inconclusive, SMN2 splice enh 7.9µM, Rab9 prom act 1.3µM, ELG1 genotox inconclusive
O=C(CSc1ccccn1)c1ccc2c(c1)OCO2	FLuc counter 11µM, NPC1 prom act 3.5µM, SMN2 splice enh 11µM, Rab9 prom act 2.5µM, ELG1 genotox 4.6µM
Cc1ccc2c(Cl)c(C(=O)Nc3cc(C)on3)sc2c1	FLuc counter inconclusive, NPC1 prom act 2.82µM, SMN2 splice enh inconclusive, Rab9 prom act 2.24µM, ELG1 genotox 8.2µM
CC(=O)c1sc(NC(=O)c2ccccc2C)nc1C	FLuc counter inconclusive, Rab9 prom act inconclusive, ELG1 genotox inconclusive
Cc1cccc(C2NC(=O)c3c(sc(C)c3C)N2)c1O (stereo not given)	FLuc counter inconclusive
CCOC(=O)c1ccc(NC(=O)c2ccco2)cc1	FLuc counter 11µM, NPC1 prom act 3.5µM, Rab9 prom act 2.2µM, ELG1 genotox inconclusive (no result: SMN2 splice enh)
CCOC(=O)c1ccc(NC(=O)CC2C(=O)N(c3cccc(C)c3)C(=O)N2CCOC)cc1 (stereo not given)	none (no result: NPC1 prom act, Rab9 prom act, ELG1 genotox)
COc1ccc(CNC(=O)CN(C)S(=O)(=O)c2ccccc2)cc1	none
CN(CC(=O)Nc1cccc(F)c1)C(=O)CCNC(=O)c1ccc(Br)cc1	FLuc counter inconclusive (no result: SMN2 splice enh)
CCN(Cc1cc2ccccc2[nH]c1=O)S(=O)(=O)c1ccccc1	none
